In all, about 5,500 compounds went through this assay and about 2,000 (36%) were called active. About 18% were inconclusive and are not listed. Cut-off read from the data, not from the text of the source: active = normalized growth mostly below about 0.91 (no sharp cut-off); inconclusive = no clear call, values can overlap the other calls; inactive = mostly above about 0.92. The list shows a part of the results.
Assay: chemical genetic growth profiling, strain panel (AID 1159580);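 note: tested at 20 µM; growth read once vehicle control cultures reached saturation at 30 °C; 1 = growth at the plate median or of vehicle wells; lower values mean less growth of the strain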
Conditions: S. cerevisiae deletion strains, growth OD
[1] = locus YAR019C, strain CDC15, hits give low values
[2] = locus YBL105C, strain PKC1, hits give low values
[3] = locus YBR135W, strain CKS1, hits give low values
[4] = locus YBR136W, strain MEC1, hits give low values
[5] = locus YBR160W, strain CDC28, hits give low values
[6] = locus YDL017W, strain CDC7, hits give low values
[7] = locus YDL028C, strain MPS1, hits give low values
[8] = locus YDL101C, strain DUN1, hits give low values
[9] = locus YDL108W, strain KIN28, hits give low values
[10] = locus YDL132W, strain cdc53, hits give low values
[11] = locus YDL214C, strain PRR2, hits give low values
[12] = locus YDR052C, strain DBF4, hits give low values
[13] = locus YDR054C, strain cdc34, hits give low values
[14] = locus YDR226W, strain ADK1, hits give low values
[15] = locus YDR477W, strain SNF1, hits give low values
[16] = locus YER123W, strain YCK3, hits give low values
[17] = locus YER133W, strain GLC7, hits give low values
[18] = locus YFL009W, strain cdc4, hits give low values
[19] = locus YFL029C, strain CAK1, hits give low values
[20] = locus YFR003C, strain YPI1, hits give low values
[21] = locus YFR019W, strain FAB1, hits give low values
[22] = locus YFR028C, strain CDC14, hits give low values
[23] = locus YGR040W, strain KSS1, hits give low values
[24] = locus YGR052W, strain FMP48, hits give low values
[25] = locus YGR092W, strain DBF2, hits give low values
[26] = locus YHR030C, strain SLT2, hits give low values
[27] = locus YHR079C, strain IRE1, hits give low values
[28] = locus YHR082C, strain KSP1, hits give low values
[29] = locus YHR205W, strain SCH9, hits give low values
[30] = locus YIL147C, strain SLN1, hits give low values
[31] = locus YJL095W, strain BCK1, hits give low values
[32] = locus YJL128C, strain PBS2, hits give low values
[33] = locus YJL157C, strain FAR1, hits give low values
[34] = locus YJR016C, strain ILV3, hits give low values
[35] = locus YJR066W, strain TOR1 (second series), hits give low values
[36] = locus YJR066W, strain TOR1, hits give low values
[37] = locus YKL048C, strain ELM1, hits give low values
[38] = locus YKL067W, strain YNK1, hits give low values
[39] = locus YKL101W, strain HSL1, hits give low values
[40] = locus YKL193C, strain SDS22, hits give low values
[41] = locus YKL203C, strain TOR2, hits give low values
[42] = locus YLR113W, strain HOG1, hits give low values
[43] = locus YLR133W, strain CKI1, hits give low values
[44] = locus YLR403W, strain SFP1, hits give low values
[45] = locus YML070W, strain DAK1, hits give low values
[46] = locus YMR001C, strain CDC5, hits give low values
[47] = locus YMR205C, strain PFK2 (second series), hits give low values
[48] = locus YMR277W, strain FCP1, hits give low values
[49] = locus YNL006W, strain LST8, hits give low values
[50] = locus YNL020C, strain ARK1, hits give low values
[51] = locus YNL161W, strain CBK1, hits give low values
[52] = locus YNL183C, strain NPR1, hits give low values
[53] = locus YNL207W, strain RIO2, hits give low values
[54] = locus YNL222W, strain SSU72, hits give low values
[55] = locus YNL307C, strain MCK1 (second series), hits give low values
[56] = locus YOL078W, strain AVO1, hits give low values
[57] = locus YOL136C, strain PFK27, hits give low values
[58] = locus YOR061W, strain CKA2, hits give low values
[59] = locus YOR119C, strain RIO1, hits give low values
[60] = locus YOR231W, strain MKK1, hits give low values
[61] = locus YOR329C, strain SCD5, hits give low values
[62] = locus YPL031C, strain PHO85, hits give low values
[63] = locus YPL153C, strain RAD53, hits give low values
[64] = locus YPL204W, strain HRR25, hits give low values
[65] = locus YPL209C, strain IPL1, hits give low values
[66] = locus YPL256C, strain CLN2, hits give low values
[67] = locus YPR025C, strain CCL1, hits give low values
[68] = locus YPR106W, strain ISR1, hits give low values
[69] = locus YPR111W, strain DBF20, hits give low values
[70] = strain NNK1, hits give low values
[71] = strain TSCII, hits give low values

Measured: normalized growth

Cc1ccc2c(c1)CCCN2CC(=O)N(c1ccccc1)C1CCCCC1
active: [42] 0.836
inactive: [1] 0.989 | [2] 0.978 | [3] 0.986 | [4] 0.986 | [5] 0.978 | [6] 0.982 | [7] 0.994 | [8] 0.984 | [9] 0.986 | [10] 0.987 | [11] 0.943 | [12] 0.991 | [13] 0.975 | [14] 0.992 | [15] 0.951 | [16] 0.928 | [17] 0.951 | [18] 0.989 | [19] 0.986 | [20] 0.986 | [21] 0.961 | [22] 0.976 | [23] 0.923 | [24] 0.994 | [25] 0.948 | [26] 0.966 | [27] 0.965 | [28] 0.991 | [29] 0.991 | [30] 0.991 | [31] 0.965 | [32] 0.932 | [33] 0.944 | [34] 0.985 | [35] 0.928 | [36] 0.999 | [37] 0.945 | [38] 0.946 | [39] 0.912 | [40] 0.974 | [41] 0.999 | [43] 0.937 | [44] 0.935 | [45] 0.912 | [46] 0.991 | [47] 0.955 | [48] 0.99 | [49] 0.992 | [50] 0.943 | [51] 0.983 | [52] 0.941 | [53] 0.98 | [54] 0.983 | [55] 0.948 | [56] 0.99 | [57] 0.925 | [58] 0.956 | [59] 1 | [60] 0.907 | [61] 0.995 | [62] 0.95 | [63] 0.936 | [64] 0.957 | [65] 0.98 | [66] 0.884 | [67] 0.991 | [68] 0.97 | [69] 0.964 | [70] 0.973 | [71] 0.987

CCCc1cnc(N2CCN(CC(=O)N(c3ccccc3)C3CCCCC3)CC2)nc1
inactive: [1] 0.995 | [2] 0.985 | [3] 0.992 | [4] 0.985 | [5] 0.984 | [6] 0.991 | [7] 0.997 | [8] 0.986 | [9] 0.99 | [10] 0.992 | [11] 0.997 | [12] 0.989 | [13] 0.974 | [14] 0.985 | [15] 0.999 | [16] 0.997 | [17] 1 | [18] 0.989 | [19] 0.993 | [20] 0.988 | [21] 1 | [22] 0.999 | [23] 0.985 | [24] 1.09 | [25] 1 | [26] 1.05 | [27] 1.03 | [28] 1.09 | [29] 0.97 | [30] 0.99 | [31] 1.05 | [32] 0.985 | [33] 0.981 | [34] 1 | [35] 0.995 | [36] 1.07 | [37] 0.969 | [38] 1 | [39] 0.993 | [40] 0.99 | [41] 1.05 | [42] 0.949 | [43] 0.997 | [44] 0.977 | [45] 1.03 | [46] 0.991 | [47] 1.01 | [48] 0.994 | [49] 0.988 | [50] 0.997 | [51] 0.99 | [52] 1.04 | [53] 0.997 | [54] 0.995 | [55] 1 | [56] 0.994 | [57] 0.985 | [58] 1.01 | [59] 1.04 | [60] 0.992 | [61] 0.986 | [62] 1 | [63] 0.998 | [64] 0.981 | [65] 0.98 | [66] 0.968 | [67] 0.99 | [68] 0.979 | [69] 0.976 | [70] 0.99 | [71] 0.992

CN(C)C(=O)Oc1cc(OC(=O)N(C)C)cc(C(O)CNC(C)(C)C)c1 (configuration not stated)
inactive: locus YAL021C, strain ccr4, hits give low values 1.02 | locus YAL026C, strain drs2, hits give low values 1.03 | locus YAL030W, strain snc1, hits give low values 1.02 | locus YBL061C, strain skt5, hits give low values 1.02 | locus YBR009C, strain hhf1, hits give low values 1.04 | locus YBR023C, strain chs3, hits give low values 1.02 | locus YBR171W, strain sec66, hits give low values 1.03 | locus YBR231C, strain swc5, hits give low values 1.03 | locus YBR279W, strain paf1, hits give low values 1.02 | locus YCL011C, strain gbp2, hits give low values 1.03 | locus YCL016C, strain dcc1, hits give low values 1.03 | locus YCL061C, strain MRC1, hits give low values 1.03 | locus YCL069W, strain vba3, hits give low values 1.03 | locus YCR088W, strain abp1, hits give low values 1.03 | locus YDL005C, strain med2, hits give low values 1.03 | locus YDL040C, strain nat1, hits give low values 1.04 | locus YDR001C, strain nth1, hits give low values 1.03 | locus YDR069C, strain doa4, hits give low values 1.03 | locus YDR137W, strain rgp1, hits give low values 1.04 | locus YDR159W, strain sac3, hits give low values 1.05 | locus YDR195W, strain ref2 1.02 | locus YDR297W, strain sur2, hits give low values 1.02 | locus YDR334W, strain swr1, hits give low values 1.04 | locus YDR335W, strain msn5, hits give low values 1.03 | locus YDR392W, strain spt3, hits give low values 0.947 | locus YEL003W, strain gim4, hits give low values 1.02 | locus YEL037C, strain rad23, hits give low values 1.03 | locus YEL061C, strain CIN8 (second series), hits give low values 1.03 | locus YER015W, strain faa2, hits give low values 1.03 | locus YER016W, strain bim1, hits give low values 1.04 | locus YER111C, strain swi4, hits give low values 1.03 | locus YER155C, strain BEM2 (second series), hits give low values 1.03 | locus YFR010W, strain ubp6, hits give low values 1.03 | locus YGL167C, strain pmr1, hits give low values 1.03 | locus YGL173C, strain kem1, hits give low values 1.04 | locus YGL227W, strain vid30, hits give low values 1.04 | locus YGL240W, strain doc1, hits give low values 1.03 | locus YGL253W, strain hxk2, hits give low values 1.03 | locus YHR013C, strain ard1, hits give low values 1.02 | locus YHR027C, strain rpn1, hits give low values 1.04 | [26] 0.977 | [27] 0.991 | locus YHR142W, strain chs7, hits give low values 1.02 | locus YJL092W, strain hpr5, hits give low values 1.02 | locus YJL095W, strain BCK1 (second series), hits give low values 1.03 | [31] 1.01 | locus YJL115W, strain asf1, hits give low values 1.03 | locus YJL129C, strain trk1, hits give low values 1.04 | locus YJL154C, strain vps35, hits give low values 1.03 | locus YJL164C, strain tpk1, hits give low values 1.01 | locus YJL166W, strain qcr8, hits give low values 1.02 | locus YJL187C, strain SWE1, hits give low values 1.02 | [36] 0.921 | locus YKL160W, strain elf1, hits give low values 1.01 | locus YKR026C, strain gcn3, hits give low values 1.03 | locus YKR091W, strain srl3, hits give low values 1.03 | locus YLL001W, strain dnm1, hits give low values 1.04 | locus YLL026W, hits give low values 1.02 | locus YLL041C, strain sdh2, hits give low values 1.03 | locus YLR027C, strain aat2, hits give low values 1.03 | [42] 1.01 | locus YLR221C, strain rsa3, hits give low values 1.02 | locus YLR258W, strain gsy2, hits give low values 1.03 | locus YLR262C, strain YPT6 (second series), hits give low values 1.03 | locus YLR320W, strain mms22, hits give low values 1.04 | locus YLR342W, strain FKS1, hits give low values 1.03 | locus YLR357W, strain rsc2, hits give low values 1.02 | locus YLR370C, strain arc18, hits give low values 1.03 | locus YLR384C, strain iki3, hits give low values 1.02 | locus YML120C, strain ndi1, hits give low values 1 | locus YMR058W, strain fet3, hits give low values 1.03 | locus YMR125W, strain sto1, hits give low values 1.04 | locus YMR129W, hits give low values 1.02 | locus YMR205C, strain PFK2, hits give low values 1.05 | locus YMR231W, strain pep5, hits give low values 1.03 | locus YNL071W, strain lat1, hits give low values 1.03 | [52] 0.934 | locus YNL209W, strain ssb2, hits give low values 1.02 | locus YNL248C, strain rpa49, hits give low values 1 | locus YNL322C, strain KRE1 (second series), hits give low values 1.03 | locus YNR049C, strain mso1, hits give low values 1.03 | locus YOR001W, strain rrp6, hits give low values 0.999 | locus YOR070C, strain gyp1, hits give low values 1.02 | locus YOR080W, strain dia2, hits give low values 1.03 | locus YOR083W, strain WHI5, hits give low values 1.01 | locus YOR106W, strain vam3, hits give low values 1.03 | [60] 1.03 | locus YOR265W, strain rbl2, hits give low values 1.03 | locus YOR270C, strain vph1, hits give low values 1.06 | locus YOR290C, strain snf2, hits give low values 0.989 | locus YPL051W, strain arl3, hits give low values 1.01 | locus YPL078C, strain atp4, hits give low values 1.02 | locus YPL106C, strain sse1, hits give low values 1.05 | locus YPL240C, strain hsp82, hits give low values 1.03 | [66] 0.984

Source: PubChem BioAssay AID1159580 (chemical genetic matrix, 2015)
